Laboratory results reported in PubChem BioAssay (Tox21).
Calls of active or inactive are those of the source. Calls come from the whole dose curve; as a rule, active = well fitted curve in the direction sought with a large enough effect in the repeat runs; inconclusive = weak or mixed curves; inactive = flat fitted curve, though single readings scatter.

Test: qHTS assay to test for compound auto fluorescence at 590 nm (red) in HepG2 cells (AID 720674)
Settings: HepG2 autofluorescence, red 540/590 nm, 1 h; series mostly up to 91.3 µM
Description: U.S. Tox21 Program National Center for Advancing Translational Sciences [NCATS] NIH Chemical Genomics Center [NCGC] U.S. Environmental Protection Agency [EPA] National Institutes of Environmental Health Sciences [NIEHS] National Toxicology Program [NTP] U.S. Food and Drug Administration [FDA] Tox21 Assay Overview: Compound auto fluorescence often interferes with screening of the compound library against various biological targets and signaling pathways. Some of these compounds may have fluorophoric properties. Such properties may interfere with the assay outputs resulting in false positives and/or negatives. To decrease such complications and ensure the compound activities are relevant in terms of biological response, the Tox21 10K compound library was screened for auto fluorescence. From the fluorophores used as reporter signals in our screening assays, the auto fluorescence equivalencies of compounds against three fluorophores have been evaluated: Triamterene, Fluorescein and Rose Bengal sodium for blue, green and red fluorescence, respectively. The fluorescence intensities were measured using Excitation/Emission wavelengths at 405/460nm, 485/535nm and 540/590nm for blue, green and red labels, respectively. This assay includes the red fluorescence data.
Tox21 Assay Protocol Summary: 2,000 HepG2 cells in 5 uL of culture medium (MEM containing 10% FBS) per well were dispensed into black wall/clear bottom 1536-well plates using a Multidrop Combi Dispenser (ThermoFisher Scientific, Waltham, MA). The assay plates were incubated overnight at 37 C to allow cell attachment to the well bottom, followed by the transfer of 23 nL compound or DMSO vehicle by a pintool work station (Kalypsys , San Diego, CA). After the assay plates were incubated for 1 hr at 37 C and 5% CO2, fluorescence intensities in the assay plates were measured by an Envision (PerkinElmer, Shelton, CT) plate reader using three labels for measuring blue, green and red fluorescence at […] 460, 535 and 590 nm respectively.
In the case of `C=CS(=O)(=O)O`, the outcome is reported as “inactive”. For `Cc1ccnc2c1NC(=O)c1cccnc1N2C1CC1`, the outcome was “inactive”. For `C=C(C)C1CC=C(C)C(OC(C)=O)C1` (stereo not given), the outcome was “inactive”. In the case of `O=C(O)c1cn(-c2ccc(F)cc2)c2cc(N3CCNCC3)c(F)cc2c1=O`, the outcome is reported as “inactive”. In the case of `CCCCCCC(O)CCCCCCCCCCC(=O)O` (stereo not given), the outcome is reported as “inactive”. With `CCC[C@H](N[C@@H](C)C(=O)N1[C@H](C(=O)O)C[C@@H]2CCCC[C@@H]21)C(=O)OCC` the outcome was “inactive”. With `CNC1(C)C2CCC(C2)C1(C)C` (stereo not given) the outcome was “inactive”. For `CCCCOCCOC(=O)c1ccccc1C(=O)OCCOCCCC`, the outcome was “inactive”. With `CCc1cc(C(C)(C)C)c(O)c(C(C)(C)C)c1` the outcome was “inactive”. In the case of `Cc1cccc2n[nH]nc12`, the outcome is reported as “inactive”. With `CC(C)(C)c1ccc(O)c(C(C)(C)C)c1` the outcome was “inactive”. For `O=C(O)CCc1ccccc1`, the outcome was “inactive”. For `CC(C)(C)NCC(O)c1cc(O)cc(O)c1` (stereo not given), the outcome was “inactive”. In the case of `C[N+]1([O-])CCOCC1`, the outcome is reported as “inactive”. For `CN1C(=O)c2ccc([N+](=O)[O-])cc2C1=O`, the outcome was “inactive”. In the case of `CCn1cc(C(=O)O)c(=O)c2cc(F)c(N3CCNC(C)C3)c(F)c21` (stereo not given), the outcome is reported as “inactive”. With `CCOc1ccc2c(c1)C(C)=CC(C)(C)N2` the outcome was “inactive”. With `CC(C)CCCCCCc1ccc(O)cc1` the outcome was “inactive”. For `O=C(O)c1cccc(C(=O)O)c1`, the outcome was “inactive”. With `Cc1scc2c1N(C(=O)CN1CCN(C)CC1)c1ccccc1NC2=O` the outcome was “inactive”. For `O=C1Nc2ccccc2C1(c1ccc(O)cc1)c1ccc(O)cc1`, the outcome was “inactive”. With `CCN(CC)c1ccc2c(C)cc(=O)oc2c1` the outcome was “inactive”. For `CCCCCCCCCCCCc1ccccc1O`, the outcome was “inactive”. With `CCCC(=O)c1ccccc1` the outcome was “inactive”. With `C=CC(=O)OCCCCCCCC` the outcome was “inactive”. For `O=C(O[C@@H]1Cc2c(O)cc(O)cc2O[C@@H]1c1cc(O)c(O)c(O)c1)c1cc(O)c(O)c(O)c1`, the outcome was “inactive”. In the case of `CC(C)CCOCc1ccccc1`, the outcome is reported as “inactive”. For `NCCO`, the outcome was “inactive”. In the case of `CC1COC(=O)O1` (stereo not given), the outcome is reported as “inactive”. In the case of `C=C(C)C(=O)O`, the outcome is reported as “inactive”. With `Cc1cc(C(C)(C)C)c(O)c(C(C)(C)C)c1` the outcome was “inactive”. With `CC(N)=O` the outcome was “inactive”. In the case of `CCOc1ccccc1C(N)=O`, the outcome is reported as “inactive”. For `CCCNC(C)C(=O)Nc1ccccc1C` (stereo not given), the outcome was “inactive”. With `CCCCCC(=O)O[C@]1(C(C)=O)CC[C@H]2[C@@H]3CCC4=CC(=O)CC[C@]4(C)[C@H]3CC[C@@]21C` the outcome was “inactive”. With `CC(=O)Nc1ccc(C(=O)CCl)cc1` the outcome was “inactive”. In the case of `CC1=CC(=O)c2ccccc2C1=O`, the outcome is reported as “inactive”. With `CC1COc2c(N3CCN(C)CC3)c(F)cc3c(=O)c(C(=O)O)cn1c23` (stereo not given) the outcome was “inactive”. For `CCCCCCCCCCCCCC[P+](CCCC)(CCCC)CCCC`, the outcome was “inactive”. For `COc1cc(C(=S)N2CCOCC2)ccc1O`, the outcome was “inactive”.
